# Screening results as filed in PubChem.
# The list is not random: actives were taken first. Their share in the collection is about 0.68%.
# TbPYK inhibitor: inhibitors of Trypanosoma brucei pyruvate kinase; Q57TT1; TbPYK enzyme, Kinase-Glo Plus ATP luminescence, 45 min; Potency, µM (titrated, usually from 76.8 µM), for inactives: at the highest dose activity, negative = inhibition, actives largely listed as inhibitors; hit rate 0.12% among 410,000; note: nearly all actives have a fitted effect of over 50% in size
#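 TbPYK + substrate in 50 mM TEA pH 7.2, 100 mM KCl, 10 mM MgCl2, 0.05% BSA, 0.01% Tween-20; cpd pinned; ADP 130 uM final; 45 min RT; Kinase-Glo Plus 10 min; luminescence endpoint.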
# LmPK inhibitor: LmPK (Leishmania mexicana) enzyme inhibition | Q27686 | purified LmPK, Kinase-Glo ATP luminescence, 1 h | Potency, µM (series often up to 57.5 µM), without a hit: top-dose activity change, negative = inhibition, hits mostly inhibitors | hit rate 0.37% among 290,000 | AID 1721
# Target sequence (Q27686 whole entry, looked up): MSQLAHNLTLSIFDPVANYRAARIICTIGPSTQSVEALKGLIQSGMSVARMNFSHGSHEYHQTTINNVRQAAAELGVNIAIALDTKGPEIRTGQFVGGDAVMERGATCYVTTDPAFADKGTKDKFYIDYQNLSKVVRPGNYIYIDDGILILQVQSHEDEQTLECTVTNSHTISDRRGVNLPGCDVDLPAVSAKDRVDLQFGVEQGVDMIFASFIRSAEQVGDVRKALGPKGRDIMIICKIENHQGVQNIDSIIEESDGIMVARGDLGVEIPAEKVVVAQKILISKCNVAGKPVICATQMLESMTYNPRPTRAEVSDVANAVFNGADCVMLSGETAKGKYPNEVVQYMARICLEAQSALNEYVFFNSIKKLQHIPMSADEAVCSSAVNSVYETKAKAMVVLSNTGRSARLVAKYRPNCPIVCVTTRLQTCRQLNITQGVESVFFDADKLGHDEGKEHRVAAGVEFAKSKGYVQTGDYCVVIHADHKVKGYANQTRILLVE
#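 0.1 nM LmPK, 0.5 mM PEP, 0.1 mM ADP; 50 mM imidazole pH 7.2, 7 mM MgCl2, 50 mM KCl; 1 h RT. Kinase-Glo luminescence readout, normalized to no-enzyme (full inhibition) and uninhibited wells.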
# AMA1 RON2 block: disrupts binding of P. falciparum AMA1 to RON2; AlphaScreen AMA1-biotinylated RON2 peptide binding; Potency, µM (top dose mostly 58.2 µM), inactives show at the highest dose activity change, negative = inhibition, most hits filed as inhibitors; hit rate 0.2% among 360,000;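 note: 0% = vehicle wells and -100% = peptide control; nearly all actives have a fitted effect of over 45% in size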
#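 AMA1 (3D7) with his tag at 25 nM final met compounds first, then biotinylated RON2 peptide at 25 nM; detection used donor plus acceptor beads, 10 µg/mL apiece, read by AlphaScreen after 30 min at room temperature.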
# RE007 growth inh: less growth of the S. pombe RE007 Vpr strain; hit rate 0.21% among 360,000; AID 651644; Potency, µM (highest dose often 92.2 µM), inactives show at the top dose activity change, negative = less growth, hits mostly inhibitors; S. pombe RE007 Vpr strain, BacTiter-Glo ATP luminescence, 24 h; active = well fitted falling curve with a large enough effect; inconclusive = small, poorly fitted or top-dose-only effect; inactive = no such curve, though single readings can be large or run the other way; note: nearly all actives have a fitted effect of over 50% in size
#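 Fission yeast strain RE007, carrying one chromosomally integrated HIV-1 vpr copy, was seeded at OD 0.01 in PMG+AL medium with 23 nL pinned compound. After 24 h at 30 °C and 99% humidity, viability was read by BacTiter-Glo luminescence.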
# An asterisk follows results filed as active; ? = inconclusive; nt = no result shown; [ ] = dose if it differs, or a comment. Unless noted, calls come from the whole dose curve; as a rule, active = well fitted curve in the direction sought with a large enough effect; inconclusive = small, poorly fitted or top-dose-only effect, or another doubt; inactive = no such curve, though single readings can be large; an effect the other way counts as inactive or inconclusive. Unless noted, % is set by controls: 0 for no effect and ±100 for the full control effect; potency is the fitted concentration of half-maximal effect.
SMILES,TbPYK inhibitor,LmPK inhibitor,AMA1 RON2 block,RE007 growth inh
O=c1c2ccc(F)cc2sn1-c1ccccc1,10µM*,nt,-3%,-70%
Cc1ccc(C)c(-n2c(-c3csc(C)c3C)n[nH]c2=S)c1,?,7.1µM*,39%,5%
Cc1cccc(N2C(=O)CC(N3CCOCC3)C2=O)c1 (stereo not given),-8%,0%,0%,-28%
Cc1ccc(/C=N/NC(=O)NC2CCCCC2)o1,-5%,1%,-2%,11%
COc1ccc(OC)c2c1C(=O)c1ccccc1C2=O,0%,-15%,-13%,-8%
CC1(C)CC(=O)C2=C(C1)OC1=C(C(=O)CC(C)(C)C1)C2c1ccc(O)cc1O,40µM*,4%,-5%,?
COc1cccc(-c2noc(CCC(=O)NC3CCCCC3)n2)c1,17%,-11%,-2%,-11%
Oc1ccccc1-c1ccccc1,-2%,nt,nt,nt
CS/C(Nc1cc(Cl)ccc1Cl)=C(/C#N)C(=O)c1ccco1,32µM*,22µM*,-6%,-16%
Cc1ccccc1NS(=O)(=O)c1cc(C(=O)NCCSC2CCCCC2)ccc1C,-9%,-1%,-8%,11µM*
CC(=O)OC(=C(OC(C)=O)c1ccccc1)c1ccccc1,4%,nt,-15%,7%
CCCOc1ccc(N2C(=O)CC(N3CCC(C(=O)OCC)CC3)C2=O)cc1 (stereo not given),3%,7%,3%,5.6µM*
CCCCCCOc1ccc(/C(C)=N/NC2=NCCN2)cc1,10%,-5%,-21%,35µM*
Cc1ccc(C)c(NS(=O)(=O)c2cc(C(=O)NCCSC3CCCCC3)ccc2C)c1,-6%,1%,1%,11%
Cc1ccc(-n2c(COc3cccc(C)c3)n[nH]c2=S)cc1,16µM*,?,81%,1%
Cc1cccc(N2C(=O)CC(=O)NC2=O)c1,-10%,-4%,12%,27%
O=[N+]([O-])c1ccccc1-c1ccc(C(=S)N2CCCCC2)o1,-6%,-4%,25µM*,-18%
Oc1ccc2c(c1)OCC1(O)Cc3cc(O)c(O)cc3C21 (stereo not given),11µM*,nt,13µM*,2%
O=C(N/N=C/c1ccc(O)c(O)c1)N/N=C/c1ccc(O)c(O)c1,4%,0%,?,-4%
O=C1C=C(O)c2c(O)cc(O)c(O)c2C1=O,-44%,nt,1µM*,-2%
Fc1ccccc1-c1n[nH]c(=S)n1Cc1ccccc1,?,?,112%,-11%
Nc1nnnn1/N=C/c1cccc(O)c1,0%,-2%,7%,-3%
COc1ccc(Oc2ncc3nc(-c4ccc(Cl)cc4)c(=O)n(C)c3n2)cc1,2%,nt,nt,nt
Cc1ccc(S(=O)(=O)SCCCSS(=O)(=O)c2ccc(C)cc2)cc1,4µM*,nt,15%,?
COc1ccc(-n2c(COc3ccc(C)cc3)n[nH]c2=S)cc1,?,-12%,70%,4%
SMILES,TbPYK inhibitor,LmPK inhibitor,AMA1 RON2 block,RE007 growth inh
C=CCSc1nnc2c(n1)OC=Nc1ccccc1-2,-3%,25µM*,0%,?
Cc1cc(C)c2c(=O)n(CC(=O)Nc3ccc(Br)c(C)c3)sc2n1,8.9µM*,-22%,21%,?
CCn1c(SCC#N)nc2c(c1=O)C1(CCCC1)Cc1ccccc1-2,5%,4%,-7%,4%
Oc1cccc(-c2nc3ccccc3s2)c1,?,-16%,-18%,?
COc1ccc2c(c1)CCc1c(C(=O)NCCCn3ccnc3)noc1-2,0%,-4%,-1%,-7%
O=C(C1CCC(Cn2c(=O)c3sccc3n(Cc3cccc(F)c3)c2=O)CC1)N1CCOCC1 (stereo not given),-5%,nt,nt,nt
CC(=O)Nc1ccc(NC2=C/C(=N/S(=O)(=O)c3cccs3)c3ccccc3C2=O)cc1,5%,-22%,-26%,-13%
CC1CCCCC12NC(=O)N(CC(=O)OCC(=O)Nc1ccc(F)cc1[N+](=O)[O-])C2=O (stereo not given),6%,nt,0%,-17%
O=C1CC=C2C3CC4N(CCC45c4cc(O)c(O)cc4N1C25)CC3=CCBr (stereo not given),2.8µM*,nt,?,-5%
C[C@]12CC[C@@H]3c4ccc(O)cc4CC[C@H]3[C@@H]1CC[C@@H]2O,2%,3%,0%,8%
C(=N\NC1=Nc2cccc3cccc1c23)/c1ccccn1,0%,-1%,5%,?
CC(C)Oc1ccc(CCc2n[nH]c(=S)n2-c2ccccc2)cc1,?,14µM*,49%,7%
O=C(/C=C/c1cccc([N+](=O)[O-])c1)NCCN1C(=O)S/C(=C\c2ccc(F)cc2)C1=O,7%,-1%,-4%,13%
O=[N+]([O-])c1ccc(Nc2ccccc2)cc1,-1%,-5%,9%,-21%
